Experiment [1] can be described thus: qHTS assay to identify small molecule agonists of the vitamin D receptor (VDR) signaling pathway - cell viability counter screen (AID 743224). Further: series mostly up to about 63 µM; nearly all actives have a fitted effect of over 50% in size. The method, boiled down:
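Here cell health was gauged by luminescent ATP detection (CellTiter-Glo, 30 min RT) in VDR-bla cells that had been incubated with test compounds for 16 h at 37C and 5% CO2.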
In general terms: qHTS replaces the single test concentration by a dilution series.

Experiment [2] can be described thus: qHTS assay to identify small molecule antagonists of the vitamin D receptor (VDR) signaling pathway - cell viability counter screen (AID 743225). Further: nearly all actives have a fitted effect of over 50% in size. The method, boiled down: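 VDR-UAS-bla HEK 293T cells were plated and incubated 4 h at 37C, then dosed with compound plus 3 nM (final) 1-alpha,25-dihydroxyvitamin D3 for 16 h. After the 2 h beta-lactamase read, viability in the same wells was read as CellTiter-Glo luminescence after 30 min at room temperature.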

Experiment [3] can be described thus: qHTS assay to identify small molecule agonists of the NFkB signaling pathway (AID 1159509; active means well fitted curve in the direction sought with a large enough effect in the signal ratio in the repeat runs, not every such curve was filed as active; the % refers to the signal ratio; further: series mostly up to about 61 µM). The method, boiled down: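 After overnight attachment, reporter cells received test compounds, DMSO or positive controls and were incubated 5 hr at 37 C. FRET substrate was then added for 1.5 hr at room temperature before dual-emission fluorescence reading.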
A short description of experiment [4]: qHTS assay to identify small molecule agonists of the NFkB signaling pathway - cell viability counter screen (AID 1159515; calls by dose curve; further: series mostly up to about 61 µM; nearly all actives have a fitted effect of over 55% in size). The procedure, abridged: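 5 hr compound treatment of NFkB-bla ME-180 cells (2,000/well, seeded overnight beforehand), followed by reporter substrate for 1.5 hr. CellTiter-Glo added afterward; luminescence after 30 min RT.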
A short description of experiment [5]: qHTS assay to identify small molecule agonists of the endoplasmic reticulum stress response signaling pathway (AID 1159516; active means well fitted activation curve with a large enough effect in the signal ratio in the repeat runs, not every such curve was filed as active; the % refers to the signal ratio). The procedure, abridged: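 Reporter HeLa cells (ESRE-beta-lactamase) underwent 5 hr compound incubation at 37 C and 5% CO2 in quantitative HTS format. Detection followed 2 hr of FRET substrate loading at room temperature.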
The nature of experiment [6]: qHTS assay to identify small molecule agonists of the endoplasmic reticulum stress response signaling pathway - cell viability counter screen (AID 1159517; calls by dose curve; further: nearly all actives have a fitted effect of over 50% in size; further: potency means the concentration at half of the fitted maximal effect). The procedure, abridged:
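Luminescence readout: CellTiter-Glo, 30 min RT, same wells as the ESRE-bla reporter read. HeLa ESRE-bla, 1,500 cells/well, o/n 37 C; cpd 5 hr 37 C/5% CO2.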

Experiment [7] is described as follows: qHTS assay to identify small molecule antagonists of the retinoid-related orphan receptor gamma (ROR-gamma) signaling pathway - cell viability counter screen (AID 1159520). Further: nearly all actives have a fitted effect of over 50% in size. The method, boiled down: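 Tet-on ROR gamma CHO cells (1,000/well) were plated 4 hr, given compounds in DMSO for 2 hr at 37 C, then induced with 1 uM final doxycycline for 16 hr. Viability was read as ATP by CellTiter-Glo luminescence after 30 min.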

In experiment [8] the target is Nuclear receptor ROR-gamma (Homo sapiens) (UniProt P51449). The experiment is described as follows: qHTS assay to identify small molecule antagonists of the retinoid-related orphan receptor gamma (ROR-gamma) signaling pathway (AID 1159521). The procedure, abridged:
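Tet-on ROR-gamma CHO cells with ROR response element-luciferase reporter; compounds added 2 hr before 1 uM doxycycline induction, then 16 hr at 37 C. Antagonism scored as decreased ONE-Glo luminescence.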

Experiment [9] in a line: qHTS assay to identify small molecule agonists of the AP-1 signaling pathway - cell viability counter screen (AID 1159525; calls by dose curve; further: nearly all actives have a fitted effect of over 55% in size). The procedure, abridged: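 ME-180 AP-1-bla, 2500 cells/well, Opti-MEM + 0.5% dialyzed FBS; overnight 37 °C; cpd 15-pt titration, 5 h 37 °C; CellTiter-Glo 30 min RT; luminescence read; normalised to TOAB and DMSO controls.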
Experiment [10] can be described thus: qHTS assay to identify small molecule agonists of the AP-1 signaling pathway (AID 1159526; calls by dose curve).
Experiment [11] has as its target Retinoic acid receptor RXR-alpha (Homo sapiens) (UniProt P19793). The experiment is described as follows: qHTS assay to identify small molecule agonists of the RXR signaling pathway (AID 1159527; calls by dose curve; further: nearly all actives have a fitted effect of over 35% in size). The method, boiled down: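 GeneBLAzer RXR-alpha-UAS-bla HEK 293T cells in 2% charcoal-stripped FBS medium were exposed to compounds for 16 hr at 37 C in agonist mode. Beta-lactamase reporter read as 460/530 nm FRET ratio after 2 hr substrate loading.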

A short description of experiment [12]: qHTS assay to identify small molecule agonists of the RXR signaling pathway - cell viability counter screen (AID 1159529). The procedure, abridged: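 RXR-alpha-UAS-bla HEK 293T cells in medium with 2% charcoal-stripped FBS were pre-incubated 5 hr, then compound-treated 16 hr at 37 C. Viability was read by CellTiter-Glo luminescence in the same wells as the beta-lactamase assay, with tetraoctyl ammonium bromide as positive control.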

The nature of experiment [13]: qHTS assay to identify small molecule antagonists of the retinoid acid receptor (RAR) signaling pathway - cell viability counter screen (AID 1159551). Further: nearly all actives have a fitted effect of over 35% in size. The procedure, abridged: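 Seed C3RL4 cells; next day add compound, then retinol to 1 uM final; incubate 6 h at 37 C; add CellTiter-Glo; read luminescence after 30 min at RT.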
Experiment [14] in a line: qHTS assay to identify small molecule antagonists of the retinoic acid receptor (RAR) signaling pathway (AID 1159552; further: nearly all actives have a fitted effect of over 50% in size). The method, boiled down:
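Retinol signaling pathway inhibitors screened in C3RL4 RARE-luciferase reporter cells seeded overnight at 37 C, then compounds added with 1 uM (final) retinol as pathway substrate. After 6 hr at 37 C, luciferase luminescence read after 30 min at room temperature.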

Experiment [15] can be described thus: qHTS assay to identify small molecule antagonists of the estrogen related receptor (ERR) signaling pathway - cell viability counter screen (AID 1224818).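 Further: series mostly up to about 46 µM; viability measured after 17.5 h of compound exposure.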 The procedure, abridged: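 In the same ERR cell assay, compound-treated wells (17.5 h, 37 C) were multiplexed with a fluorogenic viability reagent, CellTiter-Fluor, read after 30 min to flag cytotoxic substances.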

A short description of experiment [16]: qHTS assay to identify small molecule antagonists of the estrogen related receptor signaling pathway with the pleiotropic PPARgamma coactivator (PGC) cell viability counter screen (AID 1224822; further: series mostly up to about 46 µM). The method, boiled down:
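Compounds in DMSO, with positive and negative controls, were applied to PGC/ERR cells (2,000/well) and left 17.5 h at 37 C before CellTiter-Fluor detection.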

A short description of experiment [17]: qHTS assay to identify small molecule agonists of the retinoic acid receptor (RAR) signaling pathway (AID 1159553). The procedure, abridged:
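Activation of retinol signaling was monitored via a RARE luciferase reporter in C3RL4 cells. After 6 hr compound treatment at 37 C, detection reagent was added for 30 min at room temperature before luminescence reading.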

A short description of experiment [18]: qHTS assay to identify small molecule antagonists of the estrogen related receptor (ERR) signaling pathway (AID 1224819). The procedure, abridged: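 qHTS in ERR cells, 2,000/well, 1536 format. Cpd (DMSO) added after 6 h settle, 18 h 37 C. One-Glo luminescence, 30 min RT.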
Experiment [19] in a line: qHTS assay to identify small molecule agonists of the estrogen related receptor (ERR) signaling pathway (AID 1224820). The method, boiled down:
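Quantitative HTS of the LOPAC library used NTP ERR reporter cells treated 18 h at 37 C. Signal is luminescence after One-Glo addition and a 30 min room-temperature incubation.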

Experiment [20] relates to estrogen-related receptor alpha (ERRalpha) with PGC-1alpha coactivator, human. The experiment is described as follows: qHTS assay to identify small molecule antagonists of the estrogen related receptor signaling pathway with the pleiotropic PPARgamma coactivator (PGC) (AID 1224821; calls by dose curve). The procedure, abridged: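 Quantitative HTS for antagonism: PGC/ERR cells received compounds after 6 h attachment and were incubated 18 h at 37 C, with luminescence (One-Glo) as the endpoint.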

Values joined by “and” are separate entries in the source; they are usually repeats but may differ in a detail not shown here. Identical values can stand only once. Results filed as inconclusive are left out. Some compounds were tested as several samples or in several runs, with calls that do not always agree. Active and inactive are the calls of the source. Unless noted, the call rests on the fitted dose curve; in most records, active means well fitted curve in the direction sought with a large enough effect in the repeat runs; inconclusive means weak or mixed curves; inactive means no such curve, though single readings can be large; an effect the other way counts as inactive or inconclusive.

Chain of Retinoic acid receptor RXR-alpha (Homo sapiens) (P19793 whole entry, looked up): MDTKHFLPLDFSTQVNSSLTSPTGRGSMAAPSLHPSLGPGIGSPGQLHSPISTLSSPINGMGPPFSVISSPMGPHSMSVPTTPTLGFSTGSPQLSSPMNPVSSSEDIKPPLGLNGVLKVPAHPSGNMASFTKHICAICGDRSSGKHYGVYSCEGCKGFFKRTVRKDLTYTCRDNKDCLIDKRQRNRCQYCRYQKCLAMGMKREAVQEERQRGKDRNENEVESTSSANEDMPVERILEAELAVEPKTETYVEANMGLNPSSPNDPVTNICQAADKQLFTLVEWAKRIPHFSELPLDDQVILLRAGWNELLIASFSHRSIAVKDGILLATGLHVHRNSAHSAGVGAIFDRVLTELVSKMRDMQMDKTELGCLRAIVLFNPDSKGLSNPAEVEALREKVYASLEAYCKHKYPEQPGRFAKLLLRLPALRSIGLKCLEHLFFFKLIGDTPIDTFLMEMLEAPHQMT

Take `CC(=O)Oc1ccccc1C(=O)O`: the Potency entry in experiment [1], in experiment [6], in experiment [8], in experiment [10], in [11] and in experiment [12] was “inactive” throughout. In addition, in [14], the Potency entry was “inactive”. For the same molecule, the call in [2], in experiment [3], in experiment [4], in experiment [5], in experiment [7] and in experiment [9] was inactive. The call in experiment [13], in experiment [15] and in [16] was inactive.

`C=CC(=O)NC(C)(C)CS(=O)(=O)O`: the Potency entry in experiment [1], in experiment [6], in experiment [8], in [10], in experiment [12] and in [14] was “inactive” each time. For the same molecule, the outcome in experiment [2], in experiment [3], in experiment [4], in experiment [7], in experiment [9] and in experiment [13] was inactive.

As to `OC[C@@H](O)[C@@H](O)[C@H](O)[C@H](O)CO`, the Potency entry in experiment [1], in [6], in experiment [8], in [10], in experiment [12] and in experiment [14] was “inactive” throughout. Moreover, in experiment [17], the Potency result was “inactive”. For the same molecule, the outcome in experiment [2], in experiment [3], in experiment [4], in experiment [7], in experiment [9] and in [13] was inactive.

Turning to `O=C(OCc1ccccc1)c1ccccc1`, the Potency result in [1], in experiment [6], in experiment [8], in [10], in experiment [11] and in experiment [12] was “inactive” throughout. In experiment [14], the Potency entry is “inactive”. Moreover, the call in experiment [2], in experiment [3], in experiment [5], in experiment [7], in experiment [9] and in [13] was inactive.

Take `COC(=O)c1ccc(C=O)cc1`: the Potency result in [1], in [6], in [8], in [10], in experiment [12] and in experiment [14] was “inactive” each time. Also, the Potency result in experiment [17] was “inactive”. Besides, the outcome in experiment [2], in experiment [3], in experiment [4], in [7], in experiment [9] and in experiment [13] was inactive.

With `CC1(C)O[C@@H]2[C@@H](CO[C@@]3(COS(N)(=O)=O)OC(C)(C)O[C@@H]23)O1`, the Potency entry in experiment [1], in experiment [6], in experiment [8], in experiment [10], in experiment [12] and in experiment [14] was “inactive” in each case. Moreover, the molecule was called inactive in experiment [2], in experiment [3], in [5], in [7], in [9] and in [13].

For the molecule `Nc1ccc(N=Nc2ccccc2)c(N)n1`, the Potency result in experiment [1], in [6], in experiment [8], in [10], in experiment [11] and in [12] was “inactive” in each case. Also, the Potency result in experiment [14] is “inactive”. In addition, the call in [2], in experiment [3], in experiment [4], in [9] and in [13] was inactive.

Consider `NC(=O)N/N=C/c1ccc([N+](=O)[O-])o1`, for which the Potency result in experiment [1], in [8], in [10], in [12] and in experiment [18] was “inactive” each time. Further, the molecule was called inactive in [2], in experiment [3], in [5], in [7], in experiment [9] and in experiment [13]. The result in experiment [19], in [20] and in experiment [16] was inactive. Also, in experiment [6], the Potency entry is “inactive and 49 µM (active)”.

Consider `CC1=C(/C=C/C(C)=C/C=C/C(C)=C/C(=O)O)C(C)(C)CCC1`, for which the Potency entry in experiment [1], in [8], in experiment [10], in [12] and in [14] was “inactive” throughout. The molecule was called inactive in experiment [2], in experiment [3], in [4], in experiment [7], in experiment [9] and in experiment [13]. Moreover, the outcome in experiment [15] and in experiment [16] was inactive. Besides, in experiment [6], the Potency was 43.7 µM (active).

Values taken from PubChem BioAssay (Tox21).
